Experimental data as given in the supplement of paper PMC6555819.

Legend:
Assay in all cases: PBM binding z-score (relative to random genomic background probes); higher = stronger binding; sequences stand for … in GC…GCGATTGACAGCGTAGAATGAAGG
[1] = system: FXR:RXRa (NR concentration 270 nM, RXRa partner concentration 90 nM)
In short: (§1)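 Binding z-scores were set against random background probes. The data came from custom Agilent 4×180K protein-binding microarrays carrying double-stranded probes with 34-nt variable regions, incubated 1 h with ligand-free nuclear receptor dimers. Partner-specific antibodies detected binding, and scanned fluorescence was regression-normalized.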

[2] = system: LXRa:RXRa (NR concentration 270 nM, RXRa partner concentration 90 nM)
In short: as §1

[3] = system: LXRa homodimer (NR concentration 270 nM)
In short: as §1

[4] = system: LXRb:RXRa (NR concentration 270 nM, RXRa partner concentration 90 nM)
In short: as §1

[5] = system: LXRb homodimer (NR concentration 270 nM)
In short: as §1

[6] = system: PPARa:RXRa (NR concentration 270 nM, RXRa partner concentration 90 nM)
In short: as §1

[7] = system: PPARg:RXRa (NR concentration 180 nM, RXRa partner concentration 90 nM)
In short: as §1

[8] = system: PPARg:RXRa 270nM:90nM, anti-RXR (NR concentration 270 nM, RXRa partner concentration 90 nM)
In short: as §1

[9] = system: PPARg:RXRa 30nM:10nM, anti-RXR (NR concentration 30 nM, RXRa partner concentration 10 nM)
In short: as §1

[10] = system: PPARg:RXRa 90nM:30nM, anti-RXR (NR concentration 90 nM, RXRa partner concentration 30 nM)
In short: as §1

Sequence | PBM binding z-score [1] | PBM binding z-score [2] | PBM binding z-score [3] | PBM binding z-score [4] | PBM binding z-score [5] | PBM binding z-score [6] | PBM binding z-score [7] | PBM binding z-score [8] | PBM binding z-score [9] | PBM binding z-score [10]
ACAGACAGGTGAGTGAAGGTAAATCAGCTGGACG | 0.263 | -0.325 | -0.654 | -0.138 | -0.427 | -0.1 | 0.739 | -0.481 | -0.0948 | -0.384
CGTCCAAGGTCATAGGAGGTCAGAGAAGACAGAT | 8 | 7.71 | 5.01 | 6.38 | 0.877 | 6.27 | 6.35 | 6.19 | 2.71 | 5.09
GCGACTGGGGCAAAGCAGGTTACCAAAAGGTTGG | 0.475 | 0.517 | -0.168 | 0.19 | -1.32 | 1.78 | 1.11 | 1.55 | -0.194 | 0.774
AATACAGGATCATCGTAGGCCAGAGTACGCACAG | -0.0228 | 0.0727 | 0.0212 | 0.0447 | 0.414 | -0.0183 | 0.976 | 0.159 | 0.238 | 0.209
ACTGGGAGGACAAAGGTCAGAGCTACGCCAGTGA | 4.45 | 4.69 | 2.01 | 4 | 1.04 | 5.24 | 8.13 | 7.23 | 5.7 | 7.48
TGTCAAAGTTCAAAGGTAACGGAAGTATCCACAC | 7.08 | 6.74 | 4.4 | 4.82 | 1.8 | 6.04 | 8.79 | 7.85 | 5.15 | 7.21
ATCTCTAGGTAACAAAGTTCAGTGAATGCCGAAC | 0.948 | 1.9 | 2.1 | 1.27 | 0.958 | 2.12 | 2.01 | 3.09 | 1.01 | 2.42
GCGACAGGGGCAAAGCAGGTTACCATAAGGTTGG | 0.475 | 1.06 | -0.402 | 0.691 | -0.988 | 1.41 | 0.589 | 0.106 | -0.427 | -0.446
TGTCAAAGTTGAAAGGTAACGTAAGTATCCACAC | 1.27 | 1.12 | -0.229 | 1.38 | -0.452 | 3.49 | 5.4 | 5.19 | 2.72 | 4.73
GCTGCTAGGTCAACTGATGCTCAGCTAAAGCTCG | 4.03 | 2.63 | -0.106 | 1.88 | -0.349 | 3.79 | 2.66 | 3.35 | 0.299 | 2.26
CCTACTGGGGCAAAGGTTACCATACTCAGTACGA | 1.74 | 1.84 | 0.187 | 2.41 | -0.355 | 6.15 | 12.1 | 10 | 12.4 | 12.2
TCTCGTAGATCAACAGGAGGTTAAGAAAGATCGA | 0.345 | 1.09 | -0.171 | 1 | -0.667 | 1.13 | -0.29 | 1.7 | 2.94 | 2.36
TCATATAGGTAAACAGGTGAAAATCCGTAAGTTA | 1.24 | 1.11 | 0.438 | 1.28 | 0.151 | 2.23 | 2.95 | 3.15 | 4.38 | 3.6
AACTCTAGGTAAGACTCAGTTCAGTGAAGAACGC | -0.314 | -0.0738 | 0.141 | -0.191 | -0.311 | 0.00216 | 0.00417 | -0.304 | -0.237 | -0.258
TCTTGTAGATCAACAGGAGGTTAAGAAGGATCGA | 0.614 | 0.955 | 0.0858 | 0.854 | -0.55 | 1.34 | 0.000249 | 1.23 | 2.58 | 1.73
AGTCAAAGTTCACTAGGTAACGCAAGATTCAGCT | 5.26 | 4.86 | 2.69 | 2.93 | 0.956 | 4.83 | 7.22 | 6.82 | 3.62 | 6.03
ATTTCTAGGTAACCAAGTTCAGTGAATGCCGAAC | 0.465 | 0.956 | 1.1 | 0.544 | 0.68 | 2.16 | 1.8 | 1.8 | 0.773 | 1.38
TCATATAGGTAAAGGTGAAAATCGAACGATATGA | 1.01 | 1.19 | -0.224 | 1.35 | 0.0615 | 3.15 | 4.11 | 4.4 | 4.25 | 4.59
CCTCCAAGGTCAAGGTCAGTGAAAGAGACTCGAA | 7.8 | 5.56 | 1.22 | 4.56 | 0.877 | 5.99 | 6.15 | 6.06 | 2.76 | 4.75

Sequence | PBM binding z-score [1] | PBM binding z-score [2] | PBM binding z-score [3] | PBM binding z-score [4] | PBM binding z-score [5] | PBM binding z-score [6] | PBM binding z-score [7] | PBM binding z-score [8] | PBM binding z-score [9] | PBM binding z-score [10]
CCTAGTTGGTCAGGAGGTCACGCACCGGATATGA | 4.29 | 4.22 | 2.24 | 3.81 | 0.661 | 4.65 | 4.41 | 4.64 | 2.02 | 3.5
CGTCCAAAGTCAGCAGGTCAGTGAAAGCGACGTG | 0.237 | 0.521 | 0.0163 | 0.578 | -0.765 | 1.24 | -0.0107 | 0.0351 | -0.634 | -0.432
CCTTACTGGTCACTCCAGGTTATAGCATCGGAGT | 0.959 | 4.64 | 1.95 | 1.39 | 0.798 | 0.503 | 0.265 | 0.0704 | 0.0345 | 0.0913
TCGAGTAGGTTAGTCGGGGCATTTAGCCAACATA | 0.338 | 0.346 | -0.167 | 0.722 | -0.677 | 0.819 | -0.0847 | 0.976 | 1.17 | 1.04
TCGAGTAGGTTACCAAGGGGGCATTCAGCTTTCT | 1.44 | 4.34 | 0.768 | 4.55 | 6.02 | 2.95 | 1.48 | 3.04 | 2.18 | 2.74
CCTACTGGGCCAAGAAAGGTCATTGATTCAGTGA | 3.31 | 4.19 | 4.12 | 3.8 | -0.225 | 4.33 | 2.63 | 3.17 | 0.919 | 2.35
ATGTGTAGGTTATCGGGTCATTCAGTTTGCGCAT | 3.54 | 3.13 | 1.9 | 3.3 | 1.26 | 4.08 | 4.09 | 4.29 | 1.54 | 3.43
GATACCGGGTCAAGGCCAGAGTACGCGTATTGAT | 4.87 | 2.87 | -0.172 | 2.45 | -1.08 | 5.08 | 5.25 | 4.57 | 1.31 | 3.21
GCTAGTTGGTCAGTACAAGGTCACACACCGGTCG | 2.58 | 2.63 | 2.97 | 2.59 | 0.352 | 3.05 | 1.38 | 1.94 | 0.146 | 1.33
CCGAGTAGGTTATGGAGCATTCAGGCAACGGTGA | 0.0328 | 0.259 | 0.125 | 0.219 | -0.185 | 1.01 | 1.36 | 2.08 | 0.32 | 1.46
AATATTAGTTGACTTAGGGCAACCGATACGACGC | 0.123 | 0.163 | 0.741 | 0.405 | 0.26 | 0.162 | 1.09 | 0.355 | 0.448 | 0.286
GCATATAGGTAACACAAGGTGAAAGTCCGATTGT | 0.896 | 3.64 | -0.04 | 1.36 | -0.351 | 2.19 | 2.09 | 2 | 0.512 | 1.26
TGTTGTAGATCAATAGAGGTTAAGAAAGTGCGCT | 1.03 | 3.59 | 1.16 | 1.94 | 1.01 | 1.63 | 0.0938 | 0.944 | 0.473 | 0.795
CCTCGGAGGACAGAAGGTCAGAGCAGTCCGCTTT | 1.47 | 1.7 | 0.116 | 1.25 | -0.798 | 2.04 | 0.114 | 0.948 | -0.57 | 0.201
TCTTGTAGATCAACAGGAGGCTAAGAAAGATCGA | -0.113 | -0.312 | -0.481 | -0.391 | -0.588 | -0.00556 | -0.179 | 1.14 | 2.28 | 1.35
CTCGAAAGGTCGGTTGAGGAGAGTATACGGATAA | 1.93 | 1.38 | -0.296 | 1.13 | 0.0344 | 2.25 | 0.367 | 1.09 | 0.298 | 0.525
CGTCCAAGGTCAATGCTATGTCAGTGAAAGCATT | 6.33 | 4.8 | 0.645 | 3.67 | 0.692 | 4.99 | 3.66 | 4.41 | 1.02 | 2.95
TCAATTAGTTGAAGGGCAACCGACGAGTCCGTTT | 0.718 | 0.5 | 0.203 | 0.456 | -0.169 | 0.684 | 0.142 | 2.03 | 3.38 | 2.61
TAGCCTAGGTCATGCGGGCCAGAATAGTGTCGGC | 4.39 | 3.19 | 0.255 | 1.79 | -0.467 | 3.93 | 2.58 | 2.53 | 0.103 | 1.54
